Assay results from PubChem BioAssay AID504848 (National Center for Advancing Translational Sciences (NCATS), 2011).
About 1,400 (61%) of roughly 2,300 compounds were called active. Another 29% or so got no clear call; they are omitted. The set was probably picked from earlier hits. The list shows a part of the results. A number with no mark means an inactive call. Calls follow the shape of the dose curve; as a rule, active = well fitted inhibition curve with a large enough effect; inconclusive = small, poorly fitted or top-dose-only effect, or effect the other way; inactive = no such curve, though single readings can be large or run the other way. Square brackets hold non-standard residues; d marks the D form. Peptide text beside a SMILES is read from it. * marks the point of attachment. ξ: configuration not given here. ξF = NC(Cc1ccccc1)C(=O)O; Cbz = O=C(OCc1ccccc1)*

experiment: Confirmation screen for delayed death inhibitors of the malarial parasite plastid, 96 hour incubation; also: nearly all actives have a fitted effect of over 60% in size; conditions: P. falciparum luciferase growth in erythrocytes; series mostly up to 28.7 µM; activity change, negative = inhibition: at the top concentration
Summary of the method: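 Erythrocytes infected with luciferase-expressing P. falciparum (2% hematocrit, 0.1% parasitemia final) in RPMI 1640 with 0.5% Albumax, exposed to compounds 96 h at 37 C, 5% CO2. Growth inhibition read as decreased luciferase luminescence.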
% is scaled to controls: 0 for no effect and ±100 for the full control effect; potency is read from the fitted curve at half-maximal effect.

| SMILES | Potency | activity change, negative = inhibition [%] |
| --- | --- | --- |
| COc1ccc2nc3sc(C(=O)NCCN4CCc5ccccc5C4)cc3cc2c1 | 2.24 µM (active) |  |
| Cc1ccc(C)c(/C=C/C(=O)c2ccccc(=O)c2O)c1 | 11.2 µM (active) |  |
| CN(C(=O)c1cc([N+](=O)[O-])ccc1NCc1cccnc1)c1ccccc1 | 11.2 µM (active) |  |
| CO[C@H]1OC2O[C@@]3(C)CC[C@H]4[C@H](C)CC[C@@H]([C@H]1C)[C@@]24OO3 (stereo partly drawn) | 0.0631 µM (active) |  |
| COc1ccc(CCN2CCCn3c2nc2c3c(=O)n(Cc3ccccc3F)c(=O)n2C)cc1OC | 2.24 µM (active) |  |
| O=S(=O)(NCC(O)c1ccccc1)c1cc(Cl)sc1Cl (stereo not drawn) |  | 14.6 |
| COc1ccccc1NC(=O)c1oc2ccccc2c1NC(=O)C1CC1 | 7.94 µM (active) |  |
| Cn1c(Cc2cccc3ccccc23)nnc1SCc1ccc([N+](=O)[O-])cc1 | 12.6 µM (active) |  |
| C=C1c2c(Cl)ccc(O)c2C(O)=C2C(=O)[C@]3(O)C(O)=C(C(N)=O)C(=O)[C@@H](N(C)C)[C@@H]3[C@@H](O)C12 (stereo partly drawn) | 2 µM (active) |  |
| CCOC(=O)c1c(NC(=O)c2c(-c3ccccc3)noc2C)sc(C)c1-c1ccccc1 | 5.01 µM (active) |  |
| CCOC(=O)c1c(C)sc2c1N(C(=O)CCl)c1cc(Cl)ccc1S2 | 2 µM (active) |  |
| Cc1ccc(C(=O)NCC(=O)NCCCc2ccccc2)s1 |  | 42.3 |
| O=C(Nc1ccon1)c1nc[nH]c1C(=O)NCc1ccccc1 | 7.94 µM (active) |  |
| COc1ccccc1CNC(=O)CN1C(=O)NC(c2ccccc2)(c2ccc(C)c(C)c2)C1=O (stereo not drawn) | 12.6 µM (active) |  |
| CC(=O)/C=C/c1ccccc1Oc1c(F)c(F)nc(F)c1F | 3.16 µM (active) |  |
| CCCN(CCC)c1ccc(CC(=O)NC(C)Cc2ccccc2)cc1 (stereo not drawn) | 12.6 µM (active) |  |
| CN1c2ccccc2C(C)(C)C12CC(c1ccc(S(=O)(=O)N3CCCCC3)cc1)=NO2 (stereo not drawn) | 5.01 µM (active) |  |
| Cc1cc(NC(=O)COC(=O)c2c(Cl)cccc2Cl)no1 |  | -11.4 |
| Cc1cccc(CN2C(=O)c3ccccc3S(=O)(=O)c3ccc(C(=O)NCCCN4CCCC4)cc32)c1 | 1.58 µM (active) |  |
| Cc1ccc(N(Cc2ccco2)C(=O)c2ccc(N3CCCCC3)c([N+](=O)[O-])c2)cc1 | 10 µM (active) |  |
| Cc1cc(F)ccc1S(=O)(=O)Nc1ccccc1C(=O)Nc1ccccc1-c1nc2ccccc2[nH]1 | 4.47 µM (active) |  |

| SMILES | Potency | activity change, negative = inhibition [%] |
| --- | --- | --- |
| Cc1cc(C)c(NC(=O)c2cccc3c2C(=O)N(C2CCCCC2)C3)c(C)c1 | 7.94 µM (active) |  |
| COc1ccccc1CNC(=O)CCCn1nc(C)c2c(C)n(-c3ccccc3)nc2c1=O | 12.6 µM (active) |  |
| Cc1cccc(N2CCN(C3=NC(=O)C(Cc4ccccc4)S3)CC2)c1 (stereo not drawn) | 1.58 µM (active) |  |
| COC(=O)C1=C(C)NC2=C(C(=O)CC(c3cccs3)C2)C1c1ccsc1 (stereo not drawn) | 12.6 µM (active) |  |
| O=C(c1ccc(Cl)cc1)C(Cn1cncn1)C(Sc1ccccc1)c1ccccc1 (stereo not drawn) | 12.6 µM (active) |  |
| CC(=O)Nc1cccc(Oc2ncnc3scc(-c4ccc(C(C)C)cc4)c23)c1 | 6.31 µM (active) |  |
| CSC1=NC(C)(C)C=C(/C=C/c2ccc(Cl)cc2)N1 | 4.47 µM (active) |  |
| CN(C)S(=O)(=O)c1ccc(Cl)c(NC(=O)CN2C(=O)NC(C)(C3CC3)C2=O)c1 (stereo not drawn) | 12.6 µM (active) |  |
| Cn1c(SCC(=O)N2CCCCCC2)nc2c(c1=O)SCC2 | 8.91 µM (active) |  |
| Cc1c(NC(=O)C(C)Sc2nccn2C)c(=O)n(-c2ccccc2)n1C (stereo not drawn) |  | -5.32 |
| O=C(/C(=C/c1ccc(Cl)cc1)c1nc2ccccc2[nH]1)c1ccccc1 | 1.26 µM (active) |  |
| CCN(CC)S(=O)(=O)c1ccc(C2=NOC3(C2)N(C)c2ccccc2C3(C)C)cc1 (stereo not drawn) | 12.6 µM (active) |  |
| CSc1ncccc1C(=O)NC1CC(C)(C)Cc2c1cnn2-c1ccccc1C (stereo not drawn) | 11.2 µM (active) |  |
| O=C(c1ccc(CS(=O)c2ccccc2Cl)o1)N1CCN(c2ccccn2)CC1 (stereo not drawn) | 1.41 µM (active) |  |
| CCC(=O)Nc1cccc(C(=O)/C=C/c2ccccc2)c1 | 12.6 µM (active) |  |
| Cc1ccc(-n2c(Cl)c(Cl)nc(Cl)c2=O)cc1 | 11.2 µM (active) |  |
| O=C(N1CCOCC1)N1c2ccccc2Sc2ccccc21 |  | -14.8 |
| C=CCC1(O)C(=O)N2C(=C1C(=O)OCC)c1ccc3ccccc3c1CC2(C)C (stereo not drawn) | 10 µM (active) |  |
| Fc1ccccc1C1c2[nH]c3ccccc3c2CCN1Cc1cccn1-c1ncccn1 (stereo not drawn) | 12.6 µM (active) |  |
| COc1ccc(C(=O)/C=C/C(=O)N(CC(=O)NC2CCCCC2)CC2CCCO2)c(O)c1 (stereo not drawn) | 12.6 µM (active) |  |
| Cc1ccc(C(=O)NNc2c3ccccc3nc3ccccc23)cc1 | 10 µM (active) |  |

| SMILES | Potency | activity change, negative = inhibition [%] |
| --- | --- | --- |
| CCC(C)[C@H](NC(=O)[C@H](Cc1ccccc1)n1c(=O)[nH]c2ccccc2c1=O)C(=O)NCC1CCC(C(=O)O)CC1 (stereo partly drawn) | 11.2 µM (active) |  |
| COc1cc(OC)cc(C(=O)Nc2ccc3c(c2)CCCN3C(=O)c2cccs2)c1 | 11.2 µM (active) |  |
| COc1ccc(C#Cc2ccc3c(=O)c4ccccc4n(C)c3c2)cc1 | 10 µM (active) |  |
| CCCc1c(C)c2cccc(C)c2[nH]c1=O |  | -24 |
| COC(=O)[C@@]1(Cc2ccc(F)cc2)[C@@H]2[C@@H](CC(=O)[C@H]2CC(=O)C(=O)N(C)C)CN1C(=O)c1ccccc1 | 10 µM (active) |  |
| Cc1cccc[n+]1CC(=O)c1ccc(NC(=O)c2ccccc2)cc1 | 5.01 µM (active) |  |
| COC(=O)C(=Cc1ccccc1[N+](=O)[O-])C(=O)OC | 3.98 µM (active) |  |
| O=c1[nH]c(C(F)(F)F)nc2ccc3ccccc3c12 |  | 26.6 |
| CC(=O)N(C)C1=C(N2CCOCC2)C(=O)c2ccccc2C1=O | 0.0355 µM (active) |  |
| CC(=O)N1CCc2cc(S(=O)(=O)NCCC(=O)N3CCN(c4ccccn4)CC3)ccc21 | 7.94 µM (active) |  |
| ClC(/C=N/n1cnnc1)=C/c1ccccc1 | 10 µM (active) |  |
| CCOC(=O)c1c(C)nc(C)c(C(=O)OCC)c1-c1ccc(Br)cc1 | 11.2 µM (active) |  |
| COc1ccccc1OCCCOc1cccc(/C=C2\SC(=O)NC2=O)c1 | 11.2 µM (active) |  |
| O=C(/C=C/c1ccccc1)c1ccc(NC2=NCCCS2)cc1 | 14.1 µM (active) |  |
| CC1(C)CC(=O)C2=C(C1)OC1=C(C(=O)CC(C)(C)C1)C2c1ccc(O)cc1O | 7.08 µM (active) |  |
| CC(=O)Oc1ccc(-c2csc(Nc3cccnc3)n2)cc1 |  | 3.42 |
| O=c1cc(CSc2nc(NCc3ccccc3)c3ccccc3n2)nc2ccc(Cl)cn12 | 3.55 µM (active) |  |
| CCN(CC)C(=O)COc1coc(CN2CCN(c3cccc(Cl)c3)CC2)cc1=O | 4.47 µM (active) |  |
| Cn1nnnc1Sc1ncnc2scc(-c3cccc(F)c3)c12 | 6.31 µM (active) |  |
| CNC(=S)N(CCc1c(C)[nH]c2ccc(Cl)cc12)Cc1cccnc1 | 12.6 µM (active) |  |
| O=C(CSc1nc2c(sc3ccccc32)c(=O)n1-c1ccccc1)NCc1ccco1 | 12.6 µM (active) |  |

| SMILES | Potency | activity change, negative = inhibition [%] |
| --- | --- | --- |
| Cc1ccc(-c2cc(=O)c3ccc(F)cc3[nH]2)cc1 | 3.98 µM (active) |  |
| O=C(CSc1c2c(nc3ccc(Cl)cc13)CCCC2)NCCCN1CCOCC1 | 10 µM (active) |  |
| O=C(CNC(=O)c1cccc(S(=O)(=O)N2CCc3ccccc32)c1)Nc1ccc(F)c(F)c1F | 11.2 µM (active) |  |
| Cc1occc1C(=O)NC1CCCN(Cc2ccc(CC(C)C)cc2)C1 (stereo not drawn) | 12.6 µM (active) |  |
| NC(=O)c1ccc(NC(=O)C#Cc2ccccc2)cc1 | 1 µM (active) |  |
| COc1ccc(CC(=O)NCC2CCCN(Cc3ccc(F)c(OC)c3)C2)cc1 (stereo not drawn) | 7.08 µM (active) |  |
| O=C(COc1ccc(Cl)cc1)Nc1cc(S(=O)(=O)N2CCCCC2)ccc1N1CCCCC1 | 5.01 µM (active) |  |
| CCOc1cccc2sc(NC(=O)CCS(=O)(=O)c3ccccc3)nc12 | 5.62 µM (active) |  |
| O=C(Cc1cn2ccsc2n1)Nc1nc2c(s1)CCCC2 |  | 8.57 |
| CCCN1C2=C(C(=O)CCC2)C(c2ccc(O)c(Br)c2)C2=C1CCCC2=O | 12.6 µM (active) |  |
| CC1CCN(CCNC(=O)C2CCN(S(=O)(=O)c3cccc4nsnc34)CC2)CC1 | 7.94 µM (active) |  |
| CCOC(=O)CNC(=O)C(Cc1ccccc1)NC(=O)OCc1ccccc1 (stereo not drawn) (Cbz-[ξF]-Gly-OEt) |  | -6.51 |
| O=C(NC1CCCCC1)N1CCN(c2ccc([N+](=O)[O-])cc2)CC1 | 12.6 µM (active) |  |
| CCC(CC)COC(=O)C1=C(C)NC(=O)NC1c1ccccc1Br (stereo not drawn) | 10 µM (active) |  |
| O=C(Nc1ccc(N2CCCCC2)c(Cl)c1)c1cccnc1 | 12.6 µM (active) |  |
| COc1ccc(N2CCN(C3CCCN(Cc4ccc(F)cc4)C3)CC2)cc1 (stereo not drawn) | 14.1 µM (active) |  |
| CCOc1ccc2c(c1)OC(c1ccccc1)(C(F)(F)F)NC2=O (stereo not drawn) | 1.41 µM (active) |  |
| CCCCCCCCC[n+]1cccc2c3ccccc3ccc21 | 0.158 µM (active) |  |
| COc1ccc(Nc2cccc(Cl)c2)c(C(=O)O)c1 |  | -20.8 |
| CC(=O)N1/C(=C/c2ccc(N(C)C)cc2)C(=O)c2ccccc21 | 0.282 µM (active) |  |
